The nature of test [1]: qHTS of pediatric cancer cell lines to identify multiple opportunities for drug repurposing: Primary screen for NB1643 cells (AID 1347099). Further: nearly all actives have a fitted effect of over 50% in size. The settings on record: NB1643 neuroblastoma viability, CellTiter-Glo luminescence, 48 h; series mostly up to 46 µM. The method, boiled down:
(§1)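 Luminescence from CellTiter-Glo served as readout of metabolically active cells after 48 h compound exposure. Titrations: MIPE 11-point, from 0.78 nM; NPC 8-point, from 0.59 nM (final). Concentration-response curves came straight from the primary screen.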
In general terms: In qHTS, concentration-response curves come from the screen itself.

Test [2] in a line: qHTS of pediatric cancer cell lines to identify multiple opportunities for drug repurposing: Primary screen for LAN-5 cells (AID 1347100). The settings on record: LAN-5 neuroblastoma viability, CellTiter-Glo luminescence, 48 h; series mostly up to 46 µM. In short, it runs like this: (§2)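 Cells (500-1,000/well) in growth media were settled 5 h at 37 degrees C, then given compounds for 48 h. Viability was read as CellTiter-Glo luminescence. Primary runs used MIPE at 11 points (0.78 nM-46 µM) and NPC at 8 points (0.59 nM-46 µM); follow-ups used 11 points.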

Test [3] in a line: qHTS of pediatric cancer cell lines to identify multiple opportunities for drug repurposing: Primary screen for BT-12 cells (AID 1347101). Further: nearly all actives have a fitted effect of over 25% in size. The settings on record: BT-12 viability, CellTiter-Glo luminescence, 48 h; series mostly up to 57.3 µM. The method, boiled down: (§3)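 Cells (500-1,000/well) rested 5 h, then received compounds for 48 h; metabolically active cells were measured by CellTiter-Glo luminescence. Final concentrations spanned up to 46 µM (MIPE, 11-point) or 0.59 nM-46 µM (NPC, 8-point) in primary screens, 11-point in follow-ups.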

The nature of test [4]: qHTS of pediatric cancer cell lines to identify multiple opportunities for drug repurposing: Primary screen for Rh18 cells (AID 1347102). Further: nearly all actives have a fitted effect of over 65% in size. The settings on record: Rh18 rhabdomyosarcoma viability, CellTiter-Glo luminescence, 48 h; series mostly up to 46 µM. The method, boiled down:
as §2

A short description of test [5]: qHTS of pediatric cancer cell lines to identify multiple opportunities for drug repurposing: Primary screen for RD cells (AID 1347104). Further: nearly all actives have a fitted effect of over 55% in size. The settings on record: RD rhabdomyosarcoma viability, CellTiter-Glo luminescence, 48 h; series mostly up to 46 µM. The method, boiled down: as §1
A short description of test [6]: qHTS of pediatric cancer cell lines to identify multiple opportunities for drug repurposing: Primary screen for MG 63 (6-TG R) cells (AID 1347105). Further: nearly all actives have a fitted effect of over 50% in size. The settings on record: MG 63 (6-TG R) viability, CellTiter-Glo, 48 h; series mostly up to 46 µM. The method, boiled down:
as §1

Test [7] in a line: qHTS of pediatric cancer cell lines to identify multiple opportunities for drug repurposing: Primary screen for OHS-50 cells (AID 1347103). Further: nearly all actives have a fitted effect of over 40% in size. As to conditions: OHS-50 osteosarcoma viability, CellTiter-Glo luminescence, 48 h; series mostly up to 57.3 µM. The method, boiled down:
as §3

Test [8] in a line: qHTS of pediatric cancer cell lines to identify multiple opportunities for drug repurposing: Primary screen for control Hh wild type fibroblast cells (AID 1347106). Further: nearly all actives have a fitted effect of over 55% in size. As to conditions: Hh wild-type fibroblast viability, CellTiter-Glo luminescence, 48 h; series mostly up to 46 µM. In short, it runs like this: as §2
Test [9] is described as follows: qHTS of pediatric cancer cell lines to identify multiple opportunities for drug repurposing: Primary screen for Rh30 cells (AID 1347107). Further: nearly all actives have a fitted effect of over 75% in size. As to conditions: Rh30 rhabdomyosarcoma viability, CellTiter-Glo luminescence, 48 h; series mostly up to 46 µM. In short, it runs like this: as §2
The nature of test [10]: qHTS of pediatric cancer cell lines to identify multiple opportunities for drug repurposing: Primary screen for Rh41 cells (AID 1347108). Further: nearly all actives have a fitted effect of over 70% in size. As to conditions: Rh41 rhabdomyosarcoma viability, CellTiter-Glo luminescence, 48 h; series mostly up to 46 µM. In short, it runs like this:
as §1

The nature of test [11]: qHTS of pediatric cancer cell lines to identify multiple opportunities for drug repurposing: Confirmatory screen for NB1643 cells (AID 1347109). Further: nearly all actives have a fitted effect of over 45% in size. The settings on record: NB1643 neuroblastoma cell viability; series mostly up to 45.9 µM. In short, it runs like this: as §2
Test [12] is described as follows: qHTS of pediatric cancer cell lines to identify multiple opportunities for drug repurposing: Confirmatory screen for A673 cells (AID 1347110).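 Further: cells exposed to compound for 48 h before the viability read; nearly all actives have a fitted effect of over 65% in size.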 The settings on record: A673 Ewing sarcoma cell viability; series mostly up to 45.9 µM. The method, boiled down: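 Forty-eight-hour viability assay. Follow-up compounds ran at 11-point dilutions; positive control bortezomib at 2.3 uM final, neutral control DMSO.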

The nature of test [13]: qHTS of pediatric cancer cell lines to identify multiple opportunities for drug repurposing: Confirmatory screen for SK-N-MC cells (AID 1347111).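 Further: cells exposed to compound for 48 h before the readout; nearly all actives have a fitted effect of over 70% in size.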 As to conditions: SK-N-MC cell viability; series mostly up to 45.9 µM. In short, it runs like this: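 Metabolically active cells were quantified by ATP-dependent luminescence (CellTiter-Glo, 15 min at room temperature) following 48 h treatment. Cells had been plated at 500-1,000 per well and settled for 5 h beforehand.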

Test [14] can be described thus: qHTS of pediatric cancer cell lines to identify multiple opportunities for drug repurposing: Confirmatory screen for NB-EBc1 cells (AID 1347115).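 Further: cells exposed to compound for 48 h before the viability read; nearly all actives have a fitted effect of over 45% in size.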 The settings on record: NB-EBc1 neuroblastoma cells, viability (cytotoxicity); series mostly up to 45.9 µM. In short, it runs like this:
as §2

Test [15] can be described thus: qHTS of pediatric cancer cell lines to identify multiple opportunities for drug repurposing: Confirmatory screen for SJ-GBM2 cells (AID 1347116). Further: nearly all actives have a fitted effect of over 60% in size. The settings on record: SJ-GBM2 glioblastoma cells, viability; series mostly up to 45.9 µM. The method, boiled down:
(§4)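 Viability measured as metabolically active cells via CellTiter-Glo luminescence following 48 hours of compound exposure, 11-point dilutions in confirmatory testing. 500-1,000 cells/well plated 5 hours before dosing; controls were DMSO and 2.3 µM bortezomib.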

Test [16] can be described thus: qHTS of pediatric cancer cell lines to identify multiple opportunities for drug repurposing: Primary screen for SK-N-SH cells (AID 1347098). Further: nearly all actives have a fitted effect of over 65% in size. The settings on record: SK-N-SH viability, CellTiter-Glo luminescence, 48 h; series mostly up to 57 µM. In short, it runs like this: as §3
Test [17] is described as follows: qHTS of pediatric cancer cell lines to identify multiple opportunities for drug repurposing: Confirmatory screen for BT-12 cells (AID 1347112). Further: nearly all actives have a fitted effect of over 55% in size. As to conditions: BT-12 rhabdoid tumor cells, viability; series mostly up to 45.9 µM. The method, boiled down:
as §2

The nature of test [18]: qHTS of pediatric cancer cell lines to identify multiple opportunities for drug repurposing: Confirmatory screen for LAN-5 cells (AID 1347113). Further: nearly all actives have a fitted effect of over 65% in size. As to conditions: LAN-5 neuroblastoma cell viability; series mostly up to 45.9 µM. In short, it runs like this: as §2
Test [19] in a line: qHTS of pediatric cancer cell lines to identify multiple opportunities for drug repurposing: Confirmatory screen for DAOY cells (AID 1347114). Further: nearly all actives have a fitted effect of over 65% in size. As to conditions: DAOY medulloblastoma cells viability, cytotoxicity qHTS; series mostly up to 45.9 µM. In short, it runs like this: as §4

Inconclusive results are not listed. Activity calls are given as the source filed them. The call rests on the fitted dose curve; in most records, active means well fitted curve in the direction sought with a large enough effect; inconclusive means small, poorly fitted or top-dose-only effect, or another doubt; inactive means no such curve, though single readings can be large; an effect the other way counts as inactive or inconclusive.

This is an account of results in PubChem BioAssay (NCATS).
Potency means the concentration at half of the fitted maximal effect.

For the compound `Nc1nc(NCCNc2ncc(-n3ccnc3)c(-c3ccc(Cl)cc3Cl)n2)ccc1[N+](=O)[O-]`, the Potency was 18.7 µM (active) in [1]; 10.5 µM (active) in [2]; 24.3 µM (active) in [3]; 14.8 µM (active) in [4]; 14.8 µM (active) in test [5]; 14.8 µM (active) in [6].

Consider `C=CC(=O)Nc1cccc(Oc2nc(Nc3ccc(N4CCN(C)CC4)cc3OC)ncc2Cl)c1`, for which the Potency in test [1] was 1.18 µM (active); in test [2], 1.05 µM (active); in test [3] it was 34.3 µM (active); in test [4] it was 20.9 µM (active); in test [7], 4.85 µM (active); in test [5], 7.43 µM (active). Further, the Potency in test [9] was 23.5 µM (active); in [10] it was 0.118 µM (active); in test [11] it was 23.3 µM (active); in test [12], 20.8 µM (active); in [13], 13.1 µM (active); in [15], 11.7 µM (active). Moreover, the Potency result in test [8] and in [14] was “inactive” throughout.

As to `CCCCc1nc2cc(C=CC(=O)NO)ccc2n1CCN(CC)CC`, the Potency in [16] is 3.41 µM (active); in test [2], 0.0833 µM (active); in test [3], 0.193 µM (active); in [4], 0.0148 µM (active); in test [7], 0.153 µM (active); in test [5], 2.09 µM (active). Besides, the Potency in [6] was 3.72 µM (active); in test [8], 16.6 µM (active); in test [10] it was 0.935 µM (active); in test [11], 1.31 µM (active); in test [12], 2.08 µM (active); in test [13] it was 1.04 µM (active). For the same compound, the Potency in test [17] is 4.14 µM (active); in test [18], 1.04 µM (active); in test [19], 2.33 µM (active); in [14], 3.29 µM (active); in [15] it was 2.93 µM (active).

As for `Cc1cnc(-c2cnc(NCCNc3ccc(C#N)cn3)nc2-c2ccc(Cl)cc2Cl)[nH]1`, the Potency entry in test [2], in test [7], in test [8], in test [11], in test [17] and in test [18] was “inactive” in each case. Besides, in test [15], the Potency entry is “inactive”. The Potency in test [5] is 20.9 µM (active); in test [13] it was 11.7 µM (active); in [19], 16.5 µM (active); in test [14], 14.7 µM (active).

With `CCCCN1CCC(CNC(=O)c2c3n(c4ccccc24)CCCO3)CC1`, the Potency in test [16] is 15.2 µM (active); in [5], 4.69 µM (active); in test [6] it was 0.935 µM (active); in test [8] it was 1.18 µM (active). The Potency entry in test [9] is “inactive”.
